We go through nine compounds from PubChem BioAssay (NCI).

Among the test systems are DU-145 prostate; K-562 leukemia; MDA-MB-231 breast; RXF 393 renal; SF-268 CNS; SF-295 CNS; SF-539 CNS; M14 melanoma; HCT-15 colon; HT29 colon; SNB-75 CNS; SNB-19 CNS; U251 CNS; PC-3 prostate; SK-MEL-5 melanoma; UACC-62 melanoma; LOX IMVI melanoma; SK-MEL-28 melanoma; MALME-3M melanoma.
Common to all, as to test: NCI-60 one-dose screen, 48 h (100 = growth as untreated, 0 = no growth, -100 = all killed)
Common to all, as to details: 10 µM unless noted

SMILES strings stand for the structures. Compounds without any hit were thinned out: in the full panel of roughly 83,000, 20% have a hit.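 96-well plates, one dose, 48 hours. Percent growth reported; active if below 10.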 A number with no mark means an inactive call. The source made the active and inactive calls.

`NC(=O)N1N=C(c2ccc(Cl)cc2)CC1c1cn(-c2ccccc2)nc1-c1ccc(Cl)cc1` (stereo unspecified): the growth in the test on DU-145 prostate was 77.7%; in the test with K-562 leukemia, 78.8%; in the test on MDA-MB-231 breast, 43.4%; in the test on RXF 393 renal, -11.2% (active); in the test with SF-268 CNS, 55.4%; in the test on SF-295 CNS, 40.3%. The growth in the test with SF-539 CNS is 37.8%; in the test on M14 melanoma it was 79.8%; with HCT-15 colon it was 72%; with HT29 colon, 51.1%; in the test with SNB-75 CNS it was -10.5% (active); in the test on SNB-19 CNS, 44%. Further, the growth in the test on U251 CNS was 46%; in the test on PC-3 prostate it was 52.8%; with SK-MEL-5 melanoma, 79%; in the test with UACC-62 melanoma it was 61.7%; in the test on LOX IMVI melanoma, 55.9%; with SK-MEL-28 melanoma, 78.4%.
With `CO/C=C/C(=O)c1cc2cnc3c(=N)cc(NC(=O)C(C)C)c([nH]1)c23`, the growth in the test on DU-145 prostate was 4.45% (active); with K-562 leukemia it was 3.9% (active); in the test on MALME-3M melanoma it was -77.5% (active); in the test with MDA-MB-231 breast, -31% (active); in the test on SF-268 CNS, -47.4% (active); in the test with SF-295 CNS, -51.6% (active). In addition, the growth with SF-539 CNS is -57% (active); in the test with M14 melanoma, -61.3% (active); with HCT-15 colon, -26.8% (active); in the test with SNB-75 CNS it was -11.8% (active); in the test with SNB-19 CNS, -29.8% (active); with U251 CNS, -74.3% (active). For the same compound, the growth with PC-3 prostate is -21.6% (active); in the test on SK-MEL-5 melanoma, -96.9% (active); with UACC-62 melanoma, -53.8% (active); in the test with LOX IMVI melanoma, -73.9% (active); in the test on SK-MEL-28 melanoma, -44.8% (active).
For the compound `CCN(CC)Cc1cc(Nc2cc(C(F)(F)F)c(C#N)c3nc4ccccc4n23)ccc1O`, the growth in the test on DU-145 prostate was 25.1%; in the test on K-562 leukemia, 11.3%; in the test with MDA-MB-231 breast, -8.6% (active); in the test with RXF 393 renal, 0.263% (active); in the test with SF-268 CNS, 26.7%; in the test on SF-295 CNS, 5.79% (active). The growth in the test with SF-539 CNS was 5.91% (active); in the test on M14 melanoma, 24.3%; with HCT-15 colon it was 6.22% (active); with HT29 colon, 5.33% (active); in the test on SNB-75 CNS it was 13.5%; in the test with SNB-19 CNS, 18.5%. For the same compound, the growth in the test on U251 CNS is 8.94% (active); in the test with PC-3 prostate, 6.16% (active); with SK-MEL-5 melanoma it was -36.4% (active); in the test on UACC-62 melanoma, 9.53% (active); with LOX IMVI melanoma, 12.2%; in the test on SK-MEL-28 melanoma it was 29.6%.
Take `CC1(C=O)NC(=O)NC1=O` (stereo unspecified): the growth in the test with DU-145 prostate is 111%; with K-562 leukemia, 103%; with MALME-3M melanoma, 118%; in the test with MDA-MB-231 breast it was 103%; in the test on SF-268 CNS it was 101%; in the test with SF-295 CNS, 103%. In addition, the growth was 103% in the test on SF-539 CNS; 103% with M14 melanoma; 101% in the test with HCT-15 colon; 99.2% with HT29 colon; 92.8% in the test with SNB-75 CNS; 103% in the test on SNB-19 CNS. Besides, the growth is 82% in the test on U251 CNS, 88% in the test with PC-3 prostate, 99.2% in the test on UACC-62 melanoma and 112% in the test on SK-MEL-28 melanoma.
With `CCCc1cc2cc(-n3nc(C)c4c3CC(C)(C)CC4=O)cc(NC3CCC(O)CC3)c2c(=O)[nH]1` (stereo unspecified), the growth with DU-145 prostate was 38.8%; in the test on K-562 leukemia, 10%; in the test on MALME-3M melanoma it was 29.9%; in the test with MDA-MB-231 breast, -0.14% (active); in the test with SF-268 CNS, 50.2%; in the test with SF-295 CNS, -35.6% (active). The growth is 37.8% in the test with SF-539 CNS; 23.6% in the test with M14 melanoma; 23.6% with HCT-15 colon; 8.7% (active) in the test on HT29 colon; 49.4% in the test on SNB-75 CNS; 40% in the test with SNB-19 CNS. Moreover, the growth in the test with U251 CNS was 25.6%; in the test with PC-3 prostate, 33%; in the test on SK-MEL-5 melanoma, 15.8%; with LOX IMVI melanoma, -18.4% (active); with SK-MEL-28 melanoma, 36.4%.
Consider `CCc1nc2ccc(Cc3ccc(C(=O)NO)cc3)cc2c(=O)n1CCc1ccccc1`, for which the growth was 2.78% (active) with DU-145 prostate; 1.5% (active) in the test on K-562 leukemia; -24% (active) in the test on MDA-MB-231 breast; -66.6% (active) with RXF 393 renal; -48.5% (active) with SF-268 CNS; -79.1% (active) in the test with SF-295 CNS. Besides, the growth with SF-539 CNS was -43.1% (active); in the test on M14 melanoma, -63.8% (active); with HCT-15 colon it was -43.2% (active); with HT29 colon it was -40.8% (active); in the test with SNB-75 CNS it was -20.8% (active); with SNB-19 CNS, -44.9% (active). Further, the growth with U251 CNS is -71.4% (active); in the test on PC-3 prostate, -66.5% (active); in the test with SK-MEL-5 melanoma it was -65.6% (active); in the test on UACC-62 melanoma, -57.7% (active); with LOX IMVI melanoma, -76.2% (active); with SK-MEL-28 melanoma, -36% (active).
Turning to `CC(=O)Oc1ccccc1C(=O)N=C1[Se]CCN1C(=O)c1ccccc1OC(C)=O`, the growth with DU-145 prostate is -44.2% (active); in the test with K-562 leukemia, 8.83% (active); with MDA-MB-231 breast, -22.2% (active); in the test on RXF 393 renal, -72.5% (active); in the test on SF-268 CNS it was -77.1% (active); in the test with SF-295 CNS, -67.6% (active). Also, the growth in the test with SF-539 CNS is -79.4% (active); with M14 melanoma, -57.7% (active); in the test on HCT-15 colon it was -36.1% (active); in the test with HT29 colon, 0.805% (active); in the test with SNB-75 CNS it was -65.2% (active); with SNB-19 CNS, -48.8% (active). In addition, the growth with U251 CNS is -63.6% (active); in the test on PC-3 prostate, -49.7% (active); in the test on SK-MEL-5 melanoma, -57.6% (active); in the test on UACC-62 melanoma, -57.8% (active); in the test with LOX IMVI melanoma it was -49% (active); in the test with SK-MEL-28 melanoma, -27.9% (active).
Turning to `CC1(O)CCC(Nc2cc(-c3ccc(C(F)(F)F)cc3)c(C#N)c3nc4ccccc4n23)CC1` (stereo unspecified), the growth in the test with DU-145 prostate is 67.8%; in the test on K-562 leukemia, 73.1%; in the test with MDA-MB-231 breast, 50.4%; with RXF 393 renal, 53.2%; in the test on SF-268 CNS, 64.5%; with SF-295 CNS, 51.9%. Also, the growth in the test with SF-539 CNS is 63.4%; with M14 melanoma, 91.2%; in the test with HCT-15 colon, 58.6%; in the test on HT29 colon, 60.7%; in the test on SNB-75 CNS, 41.4%; with SNB-19 CNS, 70.3%. Besides, the growth in the test with U251 CNS was 67.9%; in the test on PC-3 prostate, 35.5%; with SK-MEL-5 melanoma, 5.75% (active); with UACC-62 melanoma it was 77.1%; with LOX IMVI melanoma, 55%.
`COc1cc2c(cc1OCCCCCN1CCN(c3ncnc4ccccc34)CC1)N=CC1CCCN1C2=O` (stereo unspecified): the growth in the test on DU-145 prostate was -20.8% (active); with K-562 leukemia, 5.44% (active); in the test on MALME-3M melanoma, -59% (active); with MDA-MB-231 breast it was -26.6% (active); with SF-268 CNS, -0.231% (active); in the test on SF-295 CNS it was -39.7% (active). Moreover, the growth with SF-539 CNS was -77.3% (active); in the test on M14 melanoma, -66.9% (active); in the test with HCT-15 colon it was 0.198% (active); with HT29 colon, 8.89% (active); with SNB-75 CNS, -50.2% (active); with SNB-19 CNS, 12.6%. Also, the growth was 2.18% (active) in the test on U251 CNS; -38.6% (active) with PC-3 prostate; -90.4% (active) in the test with UACC-62 melanoma; -49.2% (active) in the test with LOX IMVI melanoma; -14.6% (active) in the test on SK-MEL-28 melanoma.
